# A selection: hits, their analogues and other compounds. The true share with any hit is near 2.8%.
# KKLEB cytotox – counter-screen for CF NF-kB inhibitors: cytotoxicity; KKLEB CF airway cells viability, ATPlite luminescence, overnight; hits give low values; cells stimulated with P. aeruginosa culture filtrate; activity change (cytotoxicity), % at 5 µM; 360,000 compounds, 0.36% hits;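 active = corrected activity change at or below -50% at 5 µM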
# CF NFkB block – inhibitors of cystic fibrosis induced NF-kB. KKLEB NF-kB-GFP reporter, PAF-induced, GFP fluorescence overnight. inhibition, % at 5 µM. 360,000 compounds, 0.86% hits. AID 588850;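 active = at least 50% inhibition at 5 µM, scaled per plate between neutral and stimulator controls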;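 also: PAF is a Pseudomonas aeruginosa culture filtrate used as stimulus; plate controls were PAF-stimulated DMSO wells for no effect and unstimulated DMSO wells for full effect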
# TRPM1 prom inh – reduces MITF-dependent TRPM1 promoter luciferase signal | SK-MEL-5 TRPM1 promoter luciferase, 24 h | inhibition, % at 12.5 µM | 330,000 compounds, 0.83% hits | AID 488899;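 active = mean inhibition across replicates of 60% or more, whatever share of single replicates reaches that level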
# Shn3 inh set2 – inhibitors of Schnurri-3 3'UTR reporter in osteoblasts | Clone20 osteoblast Shn3 3'UTR firefly luciferase, 24 h | inhibition, % at 12.5 µM | 360,000 compounds, 0.52% hits | AID 588674;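 active = mean inhibition of at least 75% with every replicate also reaching 75%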;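 also: 0% = median of neutral control wells and 100% = pilot-screen positive control compound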
# Peg3 promoter – inhibitors of Peg3 promoter; HeLa PEG-Prom luciferase reporter, luminescence, overnight; inhibition, % at 20 µM; 360,000 compounds, 1.7% hits;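 active = inhibition of at least 50% at 20 µM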
# HIF-2a inh – inhibitors of HIF-2a | 360,000 compounds, 0.72% hits | inhibition, % at 18.8 µM | 786-0 RCC cells HIF-2a reporter, luciferase luminescence, overnight | AID 624352;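 active = inhibition of the luminescence signal of 40% or more relative to plate controls, in a single-dose primary screen at 18.75 µM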
# The depositor's hits bear a star; / = no result shown.
SMILES,KKLEB cytotox,CF NFkB block,TRPM1 prom inh,Shn3 inh set2,Peg3 promoter,HIF-2a inh
CC(C)COC(=O)N1Cc2ccccc2-n2nncc2C1,6.7,-9.2,/,-8.5,-14.1,-2.3
C#C[C@]1(O)CC[C@H]2[C@@H]3CCC4=Cc5nc6nc7ccccc7n6cc5C[C@]4(C)[C@H]3CC[C@@]21C,25.6,-21.9,-2.8,13.0,66.5*,21.5
O=C1C(=O)N(c2ccccc2)P(=O)(N(CCCl)CCCl)N1c1ccccc1,4.1,19.4,-91.2,-40.7,-240.8,-230.6
COC(=O)C1=C(c2ccc(Cl)c(C(F)(F)F)c2)C[C@@H]2CC[C@H]1N2C(=O)NCc1ccco1,17.9,6.4,-5.7,14.7,3.1,11.2
CC(=O)OC1CC2OC3C=C(C)CCC3(C)C1(C)C21CO1 (stereo not drawn),-19.2,93.4*,/,98.1*,107.8*,71.9*
Cc1ccc(N2C(=O)NC(=O)C(CCc3ccccn3)(Cc3ccc(F)cc3)C2=O)cc1 (stereo not drawn),7.0,-1.6,-0.2,-3.5,11.9,10.7
C[n+]1c2ccccc2nc2ccc(NCCO)cc21,11.4,-38.9,3.9,4.0,-29.8,-15.3
Oc1ccc(O)c2c1C1(Cl)C(Cl)=C(Cl)C2(Cl)C1(Cl)Cl,-12.4,43.8,-1.6,27.4,61.1*,25.0
Cc1[nH]c2ccccc2c1CCNCc1cccnc1,2.8,-11.5,-2.6,-24.6,-5.8,16.2
C=CCn1cc(C=C2C(=O)NC(=O)NC2=O)c2ccccc21,-13.8,26.0,9.4,-31.7,8.0,18.6
COc1ccc2[nH]c(C)c(CCNCc3cn(C)c4ccccc34)c2c1,-19.4,39.4,47.0,53.7,87.1*,8.6
O=c1[nH]c2ccccc2n1C1CCN(C(c2nnnn2C2CCCCC2)C2CC2)CC1 (stereo not drawn),2.8,-2.7,/,3.7,40.5,-13.4
O=C1NC(=O)N(c2ccccc2)C(=O)/C1=C/C=C/c1ccco1,4.8,-2.3,94.7*,-6.4,35.6,30.3
Cc1ccsc1/C=C1\C(=O)NC(=S)N(C)C1=O,6.2,30.9,70.1*,53.3,89.8*,26.4
COc1ccc(-n2nnnc2C(c2cc3ccccc3o2)N2CCC(n3c(=O)[nH]c4ccccc43)CC2)cc1 (stereo not drawn),-14.8,11.2,/,9.9,91.6*,-5.3
O=c1[nH]c2ccccc2n1C1CCN(C(CCc2ccccc2)c2nnnn2C2CCCCC2)CC1 (stereo not drawn),-69.0*,86.4*,/,7.8,97.8*,-84.2
C[C@]12CCC3[C@@H](CCC4=CC(=O)CC[C@@]43C=O)C1CCC2=O (stereo partly drawn),3.9,-18.7,4.7,-9.5,8.9,7.9
CCC1(CCC(C)C)C(=O)NC(=S)NC1=O,-1.9,-3.6,-17.4,53.1,8.3,14.7
CN(C)c1ccc(C=C2C(=O)NC(=O)NC2=O)cc1,13.2,-6.0,-10.7,8.1,12.5,4.5
O=C1NC(=O)C(=Cc2cccc(OCCOc3ccccc3)c2)C(=O)N1,-6.4,-4.2,-27.0,-81.5,-134.6,-56.3
CC1(C)C[C@H]2C=C(C=O)[C@]3(C=O)C[C@]3(C)[C@H]2C1,-37.4,77.4*,88.2*,96.7*,105.4*,23.2
COc1cc2c(cc1OC)C(C(=O)N(C)C1CCCCC1)C1CCCCN1C2=O (stereo not drawn),-1.8,11.7,-4.3,16.9,11.2,12.3
C=CCN1C(=O)NC(=O)/C(=C/C=C/c2ccccc2)C1=O,0.0,-14.5,94.2*,16.1,24.3,16.0
CNc1ccc2nc3ccccc3[n+](C)c2c1,5.1,-61.2,71.9*,36.4,39.4,-11.3
O=C1NC(=O)N(CCc2ccc(F)cc2)C(=O)/C1=C\C=C\c1ccccc1,-48.4,89.3*,89.9*,72.1,33.7,10.7
CCOC(=O)c1c(N)n(CCCOC(=O)c2ccco2)c2nc3ccccc3nc12,-3.0,17.4,88.6*,14.3,5.7,-12.6
CCOc1cc(CNCCc2c[nH]c3ccccc23)cc(Cl)c1OC,-0.5,7.6,3.7,72.6,62.5*,22.9

# Screening data from PubChem BioAssay.
